From the supplement of paper PMC6555819

Experiments:
Experiment in all cases: PBM binding z-score (relative to random genomic background probes); higher = stronger binding; sequences stand for … in GC…GCGATTGACAGCGTAGAATGAAGG
[1] = tested on: FXR:RXRa (NR concentration 270 nM, RXRa partner concentration 90 nM)
In short: (§1)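 Each nuclear receptor dimer, without ligand, was incubated for 1 h on custom Agilent 4×180K protein-binding microarrays. Binding was detected with antibodies against each partner (one per run), and scanned fluorescence was regression-normalized. The binding z-scores are referenced to random human genomic background probes.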

[2] = tested on: LXRa:RXRa (NR concentration 270 nM, RXRa partner concentration 90 nM)
In short: as §1

[3] = tested on: LXRa homodimer (NR concentration 270 nM)
In short: as §1

[4] = tested on: LXRb:RXRa (NR concentration 270 nM, RXRa partner concentration 90 nM)
In short: as §1

[5] = tested on: LXRb homodimer (NR concentration 270 nM)
In short: as §1

[6] = tested on: PPARa:RXRa (NR concentration 270 nM, RXRa partner concentration 90 nM)
In short: as §1

[7] = tested on: PPARg:RXRa (NR concentration 180 nM, RXRa partner concentration 90 nM)
In short: as §1

[8] = tested on: PPARg:RXRa 270nM:90nM, anti-RXR (NR concentration 270 nM, RXRa partner concentration 90 nM)
In short: as §1

[9] = tested on: PPARg:RXRa 30nM:10nM, anti-RXR (NR concentration 30 nM, RXRa partner concentration 10 nM)
In short: as §1

[10] = tested on: PPARg:RXRa 90nM:30nM, anti-RXR (NR concentration 90 nM, RXRa partner concentration 30 nM)
In short: as §1

[11] = tested on: PPARg:RXRa DBDmut IVT, anti-RXR (DBD mutation: RXRa K156A/R161A, NR concentration 270 nM, RXRa partner concentration 90 nM)
In short: as §1

[12] = tested on: PPARg:RXRa IVT, anti-PPARg (NR concentration 270 nM, RXRa partner concentration 90 nM)
In short: as §1

[13] = tested on: PPARg DBDmut:RXRa IVT, anti-PPARg (DBD mutation: PPARg1 K132A/R137A, NR concentration 270 nM, RXRa partner concentration 90 nM)
In short: as §1

[14] = tested on: PPARg DBDmut IVT, anti-PPARg (DBD mutation: PPARg1 K132A/R137A, NR concentration 270 nM)
In short: as §1

[15] = tested on: PPARg homodimer (NR concentration 180 nM)
In short: as §1

[16] = tested on: PXR:RXRa (NR concentration 270 nM, RXRa partner concentration 90 nM)
In short: as §1

[17] = tested on: PXR homodimer (NR concentration 270 nM)
In short: as §1

[18] = tested on: RARa:RXR (NR concentration 270 nM, RXRa partner concentration 90 nM)
In short: as §1

[19] = tested on: RARa homodimer (NR concentration 270 nM)
In short: as §1

[20] = tested on: RARb:RXRa (NR concentration 270 nM, RXRa partner concentration 90 nM)
In short: as §1

Sequence | PBM binding z-score [1] | PBM binding z-score [2] | PBM binding z-score [3] | PBM binding z-score [4] | PBM binding z-score [5] | PBM binding z-score [6] | PBM binding z-score [7] | PBM binding z-score [8] | PBM binding z-score [9] | PBM binding z-score [10] | PBM binding z-score [11] | PBM binding z-score [12] | PBM binding z-score [13] | PBM binding z-score [14] | PBM binding z-score [15] | PBM binding z-score [16] | PBM binding z-score [17] | PBM binding z-score [18] | PBM binding z-score [19] | PBM binding z-score [20]
CGTCCAAGGTCAAGATCAGTGAAAGAGACTCGAA | 6.95 | 4.97 | 0.248 | 3.85 | 0.6 | 5.63 | 4.78 | 5.2 | 1.46 | 3.58 | 3.03 | 3.31 | 0.858 | 0.353 | 2.49 | 3.3 | 0.349 | 3.99 | 1.69 | 5.14
GGATCGAGGGCATTCGAGTTGATAGCATGGCGAT | 0.788 | 1.56 | -0.155 | -0.0829 | -0.428 | 1.47 | 0.73 | 0.681 | -0.121 | 0.313 | 2.58 | 2.38 | -0.372 | -0.843 | 0.175 | 3.64 | 1.17 | 1.16 | -0.556 | 1.83
ATATGTAGGTTAAGGGTCCTTCAGGTTGGTTCGC | 0.735 | 1.21 | 0.278 | 1.18 | 0.267 | 4.59 | 8.87 | 8.11 | 8.31 | 9.26 | 7.65 | 7.29 | 1.78 | 0.916 | 2.1 | 1.1 | 0.435 | 1.23 | 0.703 | 1.24
ATCGAAAGGTCGACGAAGTGAGTATACACCGTTT | 3.64 | 2.87 | -0.00377 | 2.49 | 0.429 | 3.98 | 2.23 | 2.51 | 0.7 | 1.46 | 0.569 | 1.5 | 1.34 | 0.821 | 1.08 | 2.28 | -0.00563 | 2.81 | -0.0339 | 3.71
TCTATCAGTTGATTAGGGCAACCGAAACAGCGGA | -0.144 | 0.15 | -0.239 | 0.101 | 0.266 | 0.978 | 0.346 | 1.61 | 3.34 | 2.54 | 1.54 | 1.42 | 0.737 | 0.547 | -0.273 | 0.154 | -0.238 | 0.11 | -0.12 | 0.747
CGAACTAGCTCATTGACAGGACAGTGAATAGTAA | -0.457 | -0.373 | 0.0523 | -0.29 | -0.335 | -0.257 | 0.0799 | -0.461 | -0.245 | -0.396 | -0.0116 | -0.052 | 0.48 | 0.24 | -0.35 | -0.133 | 0.129 | 0.164 | 0.183 | -0.386
AGCCAAAGTTCATCTAGGTAACGTAAGATATGCT | 6.68 | 6.25 | 5.31 | 3.78 | 1.41 | 4.86 | 5.36 | 5.53 | 2.27 | 4.72 | 0.587 | 3.45 | 1.13 | 0.579 | 3.87 | 5.16 | 6.7 | 3.87 | 2.24 | 4.94
